High-throughput results deposited in PubChem by The Scripps Research Institute Molecular Screening Center.
Rows were chosen to be rich in hits. Some 3.5% of all compounds tested hit in one or more screens of this group.
GPR151 activ: human GPR151 activation. Q8TDV0. PathHunter beta-arrestin GPR151 cells, luminescence. activation, % at 11.2 µM. 650,000 compounds, 1% hits; in the data active = activation above about 4.9%;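 note: 0% = median of compound wells and 100% = cells with positive control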
FBW7 activator: human FBW7 E3 ligase activation, primary screen | normalized activity (activation), % at 26.1 µM | AID 1259310 | AlphaScreen FBW7–phospho-cyclin E peptide binding, activator screen | 650,000 compounds, 0.13% hits | Q969H0; in the data active = normalized activity above about 1.9%;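 note: purified mutant Fbw7 with reduced substrate affinity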
Target sequence (Q969H0 whole entry, looked up): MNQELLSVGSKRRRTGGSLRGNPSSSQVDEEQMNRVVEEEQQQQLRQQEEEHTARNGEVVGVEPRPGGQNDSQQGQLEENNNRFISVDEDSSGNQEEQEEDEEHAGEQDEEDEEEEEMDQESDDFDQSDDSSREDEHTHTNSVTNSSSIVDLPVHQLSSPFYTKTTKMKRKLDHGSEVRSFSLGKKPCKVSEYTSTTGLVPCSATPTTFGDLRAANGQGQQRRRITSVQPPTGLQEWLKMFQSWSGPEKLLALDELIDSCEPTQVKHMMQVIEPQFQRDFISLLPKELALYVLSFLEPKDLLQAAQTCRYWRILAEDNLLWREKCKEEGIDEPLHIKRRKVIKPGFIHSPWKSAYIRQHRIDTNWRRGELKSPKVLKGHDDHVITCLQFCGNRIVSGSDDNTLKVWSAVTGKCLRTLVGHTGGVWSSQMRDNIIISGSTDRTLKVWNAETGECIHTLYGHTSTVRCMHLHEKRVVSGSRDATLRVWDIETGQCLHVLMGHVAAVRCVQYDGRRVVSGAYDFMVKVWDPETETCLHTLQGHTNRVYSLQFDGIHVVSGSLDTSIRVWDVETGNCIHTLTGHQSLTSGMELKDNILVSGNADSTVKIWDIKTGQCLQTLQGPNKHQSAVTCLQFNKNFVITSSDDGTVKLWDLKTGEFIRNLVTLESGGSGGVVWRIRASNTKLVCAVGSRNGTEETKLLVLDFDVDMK
TEAD-YAP block: TEAD-YAP interaction inhibition; HEK-TIYL cells, TEAD-Gal4/YAP UAS-luciferase luminescence; inhibition, % at 9.12 µM; 640,000 compounds, 1.4% hits; in the data active = inhibition above about 32%;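 note: 0% = median of test compound wells and 100% = reference inhibitor wells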
MITF inh: blocks human microphthalmia-associated transcription factor; O75030; AlphaScreen MITF homodimerization, bead proximity signal; inhibition, % at 2.6 µM; 650,000 compounds, 0.91% hits; in the data active = inhibition above about 50%;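 note: 0% = vehicle wells with protein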
* marks the source's active call; other numbers are inactive results.

What do the screens show for `COc1ccc(NC(=O)CN(C)S(=O)(=O)c2cccc3cnccc23)cc1OC`?
GPR151 activ: 0; FBW7 activator: 0; TEAD-YAP block: 42*; MITF inh: 27

How did COc1cc(C(=O)N/N=C(\C)c2cccs2)cc(OC)c1OC do in these assays?
GPR151 activ: 1; FBW7 activator: 0; TEAD-YAP block: 54*; MITF inh: 0

Results for C=CCc1cc(Cl)ccc1OCCNCCOC ?
GPR151 activ: 4; FBW7 activator: 0; TEAD-YAP block: 5; MITF inh: 44

Results for CC1C(=S)N(C2CC(=O)C3OCC2O3)N=C1c1cccc2ccccc12 (stereo unspecified) ?
GPR151 activ: 2; FBW7 activator: 0; TEAD-YAP block: 2; MITF inh: -9

What do the screens show for `OC1CCC(Nc2nccn3c(-c4ccc(F)cc4)cnc23)CC1` (stereo unspecified)?
GPR151 activ: -1; FBW7 activator: 0; TEAD-YAP block: -6; MITF inh: 3

What do the screens show for `CCN(CC)S(=O)(=O)c1ccc(N2CCN(c3ccccc3OC)CC2)c(N)c1`?
GPR151 activ: 1; FBW7 activator: 0; TEAD-YAP block: 33*; MITF inh: 4

What do the screens show for `NC(=O)c1cccc(-c2cnn3c(N4CCCCC4CCO)ccnc23)c1` (stereo unspecified)?
GPR151 activ: 1; FBW7 activator: -1; TEAD-YAP block: -28; MITF inh: -15

Results for CCOC(=O)c1ccc(N2N=C(C(F)(F)F)/C(=C/C=C/c3ccco3)C2=O)cc1 ?
GPR151 activ: 0; FBW7 activator: 0; TEAD-YAP block: 3; MITF inh: 64*

How did CC(C)n1cnc2c(NC3CCN(Cc4ccccc4)CC3)nc(-c3ccc(C(=O)NC4CC4)cc3)nc21 do in these assays?
GPR151 activ: 2; FBW7 activator: 0; TEAD-YAP block: 52*; MITF inh: 1

Results for c1ccc(N2CCN(c3cc(NC4CC4)ncn3)CC2)nc1 ?
GPR151 activ: 0; FBW7 activator: 0; TEAD-YAP block: -16; MITF inh: -2

Results for O=C(Nc1ccc(Oc2ccccc2)cc1)c1ccc(F)c(S(=O)(=O)N2CCC3(CC2)OCCO3)c1 ?
GPR151 activ: -1; FBW7 activator: 0; TEAD-YAP block: 61*; MITF inh: 22

Results for Cc1ccc(-c2csc(/C(C#N)=C\Nc3ccc(S(N)(=O)=O)cc3)n2)cc1 ?
GPR151 activ: 2; FBW7 activator: 2.7*; TEAD-YAP block: 9; MITF inh: 6

How did CCOC(=O)COc1ccc2c(oc(=O)c3ccccc32)c1C do in these assays?
GPR151 activ: -1; FBW7 activator: 0; TEAD-YAP block: 5; MITF inh: -5

Results for C=CCc1cc(OC)ccc1OCCCNCCN ?
GPR151 activ: 0; FBW7 activator: 0; TEAD-YAP block: 0; MITF inh: 8

Results for O=C(CSc1nnc(-c2ccncc2)o1)c1cccc([N+](=O)[O-])c1 ?
GPR151 activ: 0; FBW7 activator: 0; TEAD-YAP block: -12; MITF inh: -2

How did N#Cc1ccc(Nc2nccc(-c3cncc(N4CCOCC4)c3)n2)cc1 do in these assays?
GPR151 activ: 4; FBW7 activator: 0; TEAD-YAP block: 3; MITF inh: 2

What do the screens show for `O=C1NC(=Nc2ccc(O)cc2)S/C1=C\c1cccc(O)c1`?
GPR151 activ: 1; FBW7 activator: 0; TEAD-YAP block: 57*; MITF inh: 7

How did Oc1ccccc1CNc1ccc(F)cc1 do in these assays?
GPR151 activ: 1; FBW7 activator: 0; TEAD-YAP block: -6; MITF inh: -1

Results for O=C(/C=C/c1ccc(O)c(O)c1)c1ccc(O[C@@H]2O[C@H](CO)[C@@H](O)[C@H](O)[C@H]2O)c(O)c1O ?
GPR151 activ: 3; FBW7 activator: 0; TEAD-YAP block: 2; MITF inh: 56*

Results for COC(=O)c1c(C)oc2ccc(NS(=O)(=O)c3ccc(C)cc3)cc12 ?
GPR151 activ: 1; FBW7 activator: 0; TEAD-YAP block: 56*; MITF inh: -1

What do the screens show for `COc1ccc(CCNC(=O)NCC2(CO)CC2)cc1`?
GPR151 activ: 0; FBW7 activator: 0; TEAD-YAP block: -7; MITF inh: 4

Results for CCCCC(=O)N/N=C(\C)CC(=O)Nc1cccc(OC)c1 ?
GPR151 activ: 0; FBW7 activator: 0; TEAD-YAP block: 44*; MITF inh: 0

How did CCOc1ccc(-n2c(=S)sc3c(=O)n(-c4ccc(C)cc4)c(SCc4cccc([N+](=O)[O-])c4)nc32)cc1 do in these assays?
GPR151 activ: -1; FBW7 activator: 0; TEAD-YAP block: 2; MITF inh: 7

Results for COc1cc(OC)c(NC(=O)Cn2c(C)cc3ccccc3c2=O)cc1Cl ?
GPR151 activ: 1; FBW7 activator: 0; TEAD-YAP block: 4; MITF inh: 6

How did CSc1ncnc2c1ncn2CN1CCOCC1 do in these assays?
GPR151 activ: -1; FBW7 activator: 0; TEAD-YAP block: -17; MITF inh: -1

How did Cc1cc(C)n2nc(C(=O)N/N=C/c3cc(Cl)cc([N+](=O)[O-])c3O)nc2n1 do in these assays?
GPR151 activ: -1; FBW7 activator: -1; TEAD-YAP block: 1; MITF inh: 9

How did COC(=O)c1cc(-c2ccc(OC)cc2)no1 do in these assays?
GPR151 activ: 3; FBW7 activator: 1.9*; TEAD-YAP block: -5; MITF inh: -3

Results for c1ccc(-c2cn3nc(-c4ccccc4)sc3n2)cc1 ?
GPR151 activ: -1; FBW7 activator: 0; TEAD-YAP block: 44*; MITF inh: 6

How did CCOC(=O)CC(=O)CSc1nc(N)c2c3c(sc2n1)CCCC3 do in these assays?
GPR151 activ: -2; FBW7 activator: 0; TEAD-YAP block: -17; MITF inh: 10

Results for CC(=O)N(C)c1ccc(NC(=S)NCc2ccc(C)cc2)cc1 ?
GPR151 activ: 1; FBW7 activator: 0; TEAD-YAP block: -3; MITF inh: 2

Results for Oc1ccc(CCNc2ccnc(Nc3ccncc3)n2)cc1 ?
GPR151 activ: -1; FBW7 activator: 0; TEAD-YAP block: 75*; MITF inh: -18

What do the screens show for `CCN(CC)c1ccc2c(C)c(Cl)c(=O)oc2c1`?
GPR151 activ: -1; FBW7 activator: 5.8*; TEAD-YAP block: -5; MITF inh: -26

How did COc1cccc(C2=CC(c3ccc(OC)cc3OC)n3nnnc3N2)c1 (stereo unspecified) do in these assays?
GPR151 activ: 3; FBW7 activator: 0; TEAD-YAP block: 48*; MITF inh: 2

How did COc1cccc(-n2c(SCC(=O)Nc3ccc(C(C)C)cc3)nc3n[nH]c(C)c3c2=N)c1 do in these assays?
GPR151 activ: -1; FBW7 activator: 0; TEAD-YAP block: 37*; MITF inh: -1

How did CC1(C)CC(=O)C2=C(C1)OC(N)=C(C#N)C2c1ccc(O)cc1 (stereo unspecified) do in these assays?
GPR151 activ: -2; FBW7 activator: 0; TEAD-YAP block: 1; MITF inh: 1

What do the screens show for `c1cc2c(cc1Nc1nc(N3CCOCC3)nc(N3CCOCC3)n1)OCO2`?
GPR151 activ: -1; FBW7 activator: 0; TEAD-YAP block: 4; MITF inh: 3

What do the screens show for `Cc1ccc(Nc2c([N+](=O)[O-])sc3ccccc23)cc1`?
GPR151 activ: 0; FBW7 activator: 0; TEAD-YAP block: 48*; MITF inh: 30

What do the screens show for `O=c1c(Oc2ccc(Cl)cc2)coc2cc(O)ccc12`?
GPR151 activ: 2; FBW7 activator: 0; TEAD-YAP block: -4; MITF inh: 12
